Source: PMC5540273 (PLoS ONE, 2017)

Tests used:
Details in all cases: concentration: 1 μM, replicates: in singlicate; n = 1
MEK5 = tested on: T1, MEK5
T1 construct: gene MAP2K5

MEK6 = tested on: T2, MEK6
T2 construct: gene MAP2K6

MELK = tested on: MELK
MERTK = tested on: MERTK
MET = tested on: MET
MINK = tested on: T3, MINK
T3 construct: gene MINK1

MKK7 = tested on: MKK7
MKNK1 = tested on: MKNK1
MKNK2 = tested on: MKNK2
MLCK = tested on: T4, MLCK
T4 construct: gene MYLK3
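Further: KINOMEscan kinase panel screen.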

Compound | %Inh (MEK5) | %Inh (MEK6) | %Inh (MELK) | %Inh (MERTK) | %Inh (MET) | %Inh (MINK) | %Inh (MKK7) | %Inh (MKNK1) | %Inh (MKNK2) | %Inh (MLCK)
O=C(Nc1n[nH]c2cc(-c3cccs3)ccc12)C1CC1 [SB-731284] | 33% | 0% | 0% | 0% | 0% | 67% | 0% | 31% | 28% | 71%
COc1cccc(CC(=O)N2CCc3cc(-c4cn(C)c5ncnc(N)c45)ccc32)c1 [GSK2608899] | 99.7% | 0% | 13% | 75% | 75% | 19% | 0% | 9% | 14% | 10%
Cc1ccc(NC(=O)c2ccnc(N3CCCCC3)c2)cc1-c1ccc(C(=O)NCC2CC2)cc1 [GW775610] | 1% | 6% | 0% | 3% | 0% | 5% | 0% | 0% | 33% | 0%
CC(C)c1nc(-c2ccc(F)c(NS(=O)(=O)c3c(F)cccc3F)c2)c(-c2ccnc(Nc3ccc(N4CCOCC4)nc3)n2)s1 [GSK1804250] | 100% | 22% | 45% | 54% | 70% | 26% | 15% | 21% | 11% | 0%
CC(C)NCC(Cc1ccccc1)NC(=O)c1cc(Br)c(-c2ccnc3[nH]ccc23)s1.Cl.Cl (centres unmarked) [GSK1383281] | 3% | 79% | 97.5% | 39% | 17% | 37% | 0% | 0% | 90.5% | 13%
N#Cc1cnc2cc(-c3cnc(CNCCN4CCOCC4)s3)ccc2c1Nc1ccc(Oc2ccccc2)cc1 [GW664114] | 99.9% | 0% | 15% | 72% | 7% | 95.2% | 6% | 6% | 6% | 0%
Cl.N#CCc1ccc(Nc2nccc(Nc3ccc(Oc4ccccc4)cc3)n2)cc1 [GW639905] | 99.9% | 0% | 0% | 0% | 0% | 0% | 0% | 0% | 33% | 0%
Cc1cc(-c2ccnc(Nc3cccc(C#N)c3)n2)cc(C)c1O [GSK1440913] | 23% | 35% | 0% | 42% | 38% | 52% | 36% | 2% | 2% | 77%
Cl.O=C(Nc1ccc(Oc2ccc3[nH]c(NC(=O)c4ccco4)nc3c2)cc1)Nc1cc(C(F)(F)F)ccc1F [GW683134] | 85% | 0% | 0% | 99.6% | 83% | 0% | 0% | 46% | 93.5% | 15%
COc1cc(Nc2nccc(N3CCC(NS(=O)(=O)c4ccc(NC(C)=O)cc4)CC3)n2)cc(OC)c1OC [GSK1379825] | 88% | 24% | 19% | 38% | 0% | 0% | 15% | 0% | 83% | 0%
O=C(O)C(F)(F)F.O=c1[nH]ccc2nc(N[C@@H]3CCNC3)nc(Nc3ccc4c(c3)S(=O)(=O)CC4)c12 [GSK2181306] | 99.9% | 68% | 92.2% | 91.7% | 26% | 96.6% | 0% | 3% | 24% | 98.1%
Cc1ccc(NC(=O)c2cccc(N3CCCCC3)c2)cc1-c1ccc(C(=O)NCC2CC2)cc1 [GSK1917008] | 20% | 35% | 0% | 18% | 0% | 0% | 0% | 10% | 18% | 0%
CN(C)CCOc1ccc(-c2cc(-c3ccc(Cl)c(O)c3)c(-c3ccncc3)[nH]2)cc1.Cl.Cl [SB-684387] | 21% | 0% | 15% | 0% | 43% | 36% | 0% | 7% | 4% | 13%
O=C1NC(=O)C(c2ccccc2Cl)=C1Nc1cccc(Cl)c1 [SB-342409] | 53% | 0% | 0% | 1% | 0% | 0% | 23% | 0% | 18% | 3%
COC(=O)Nc1nc2cc(Oc3ccc(NC(=O)Nc4cccc(SC)c4)cc3)ccc2[nH]1.Cl [GW697999] | 55% | 0% | 0% | 89% | 21% | 23% | 0% | 32% | 65% | 0%
O=C(O)C(F)(F)F.O=c1[nH]ccc2nc(N[C@@H]3CCNC3)nc(Nc3cc(Cl)cc(Cl)c3)c12 [GSK2188764] | 100% | 34% | 100% | 51% | 0% | 97.6% | 20% | 0% | 14% | 99.1%

Compound | %Inh (MEK5) | %Inh (MEK6) | %Inh (MELK) | %Inh (MERTK) | %Inh (MET) | %Inh (MINK) | %Inh (MKK7) | %Inh (MKNK1) | %Inh (MKNK2) | %Inh (MLCK)
CNc1nccc(-c2ccc3c(N)n[nH]c3c2)n1 [GSK2206003] | 49% | 9% | 61% | 21% | 0% | 59% | 0% | 41% | 97.9% | 76%
NCCC(NC(=O)c1cc(Br)c(-c2ccnc3[nH]ccc23)s1)c1ccccc1.O=C(O)C(F)(F)F.O=C(O)C(F)(F)F (centres unmarked) [GSK1307810] | 18% | 8% | 74% | 25% | 24% | 55% | 18% | 32% | 93.9% | 85%
Cc1ccc(C)c(NC(=O)Nc2ccc(C)c(-c3ccc(C(=O)Nc4ccncc4)cc3)c2)c1 [GSK1398473] | 3% | 0% | 81% | 22% | 0% | 6% | 0% | 0% | 4% | 0%
CC(C)c1nc(-c2cccc(NS(=O)(=O)c3c(F)cccc3F)c2)c(-c2ccnc(Nc3ccc(N4CCOCC4)nc3)n2)s1.Cl [GSK1723980] | 99.9% | 37% | 47% | 50% | 42% | 17% | 0% | 10% | 98.8% | 0%
COc1cc(Nc2ccnc3cc(-c4ccncc4)ccc23)cc(OC)c1OC.Cl [GW494610] | 99.8% | 0% | 18% | 13% | 13% | 95.1% | 23% | 28% | 14% | 0%
Cc1nn2c(=O)cc(N3CCO[C@H](C)C3)nc2n1Cc1cccc(Cl)c1Cl [GSK2373693] | 19% | 0% | 2% | 17% | 0% | 0% | 0% | 0% | 19% | 0%
COC(=O)Nc1nc2ccc(Oc3ccc(CC(=O)Nc4cc(C(F)(F)F)ccc4F)cc3)cc2[nH]1 [GW680903] | 31% | 0% | 0% | 44% | 0% | 0% | 8% | 13% | 3% | 0%
Cc1ccc(NC(=O)c2ccc(Cl)c(Cl)c2)cc1-c1ccc(C(=O)Nc2ccncc2)cc1 [GSK1398460] | 27% | 5% | 0% | 36% | 0% | 6% | 0% | 11% | 0% | 0%
Nc1ncc(-c2ccc3nccc(-c4ccncc4)c3c2)cc1S(=O)(=O)N1CCCCC1 [GSK1693850] | 50% | 12% | 36% | 35% | 0% | 31% | 0% | 2% | 6% | 0%
Cc1cccc(Nc2nc(N[C@H]3CCCC[C@H]3N)ncc2C(N)=O)c1.Cl [GSK986310] | 98.4% | 5% | 0% | 64% | 0% | 73% | 0% | 0% | 17% | 13%
O=C(Nc1c(F)cccc1F)c1cc(C(=O)c2ccccc2F)c[nH]1 [GSK1326180] | 20% | 0% | 0% | 18% | 0% | 47% | 0% | 10% | 0% | 2%
Cn1cc(-c2ccc3c(c2)CCN3C(=O)Cc2cc(F)cc(F)c2F)c2c(N)ncnc21 [GSK2634140] | 98.9% | 0% | 12% | 38% | 68% | 21% | 0% | 5% | 1% | 11%
CCNC(=O)/C=C/c1n[nH]c2cc(Sc3ccccc3C(=O)NC)ccc12 | 45% | 0% | 7% | 20% | 13% | 56% | 0% | 0% | 1% | 0%
Cc1cccc(Nc2nc(NCCN)ncc2C(N)=O)c1 [GSK1292139] | 99.2% | 19% | 1% | 3% | 29% | 87% | 0% | 13% | 15% | 14%
CC(C)(C)c1ccc(C(=O)Nc2cn3cc(-n4ccnc4)ccc3n2)cc1 | 99% | 0% | 0% | 0% | 0% | 18% | 0% | 8% | 0% | 19%
Fc1cc(Cl)ccc1Nc1ccnc2cc(-c3ccc(CN4CCOCC4)o3)ccc12 [GW560109] | 99.8% | 0% | 0% | 28% | 51% | 58% | 10% | 13% | 77% | 0%
